# Assay results published in doi:10.1101/2024.03.05.583629.
# Molecular target: pT7_6His-AlfaTag-HOXD13 (human, UniProt P35453 263-343)
# Experiment: PADIT-seq
# Conditions: dsDNA, one strand shown
# Chain of pT7_6His-AlfaTag-HOXD13 (P35453 263-343): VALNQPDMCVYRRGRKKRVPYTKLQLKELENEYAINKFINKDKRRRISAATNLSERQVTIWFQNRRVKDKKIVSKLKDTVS
row,Sequence,binding signal
1,CTCGAGGATATCAAGATCTGGCCTCGGCTTTCCACGCGGAACCTCTAGCTAGCCGACTCACTATAGGGATAATCGCCCTGAGCAAAGACC,-0.793 ± 0.11 log2FC
2,CTCGAGGATATCAAGATCTGGCCTCGGCTCTGTAAAAGGAACCTCTAGCTAGCCGACTCACTATAGGGATAATCGCCCTGAGCAAAGACC,1.83 ± 0.0871 log2FC
3,CTCGAGGATATCAAGATCTGGCCTCGGCCGCGTGCGCGGAACCTCTAGCTAGCCGACTCACTATAGGGATAATCGCCCTGAGCAAAGACC,-0.99 ± 0.127 log2FC
4,CTCGAGGATATCAAGATCTGGCCTCGGCCTTTTACTAGGAACCTCTAGCTAGCCGACTCACTATAGGGATAATCGCCCTGAGCAAAGACC,3.01 ± 0.0725 log2FC
5,CTCGAGGATATCAAGATCTGGCCTCGGCATTTTATCGGGAACCTCTAGCTAGCCGACTCACTATAGGGATAATCGCCCTGAGCAAAGACC,1.85 ± 0.0758 log2FC
6,CTCGAGGATATCAAGATCTGGCCTCGGCGTTTTAGCTGGAACCTCTAGCTAGCCGACTCACTATAGGGATAATCGCCCTGAGCAAAGACC,-0.719 ± 0.136 log2FC
7,CTCGAGGATATCAAGATCTGGCCTCGGCGCGTATGCGGGAACCTCTAGCTAGCCGACTCACTATAGGGATAATCGCCCTGAGCAAAGACC,-1.09 ± 0.121 log2FC
8,CTCGAGGATATCAAGATCTGGCCTCGGCAGCCTAAAAGGAACCTCTAGCTAGCCGACTCACTATAGGGATAATCGCCCTGAGCAAAGACC,-0.607 ± 0.118 log2FC
9,CTCGAGGATATCAAGATCTGGCCTCGGCCGATTAAAAGGAACCTCTAGCTAGCCGACTCACTATAGGGATAATCGCCCTGAGCAAAGACC,1.2 ± 0.104 log2FC
10,CTCGAGGATATCAAGATCTGGCCTCGGCGTTTTAAACGGAACCTCTAGCTAGCCGACTCACTATAGGGATAATCGCCCTGAGCAAAGACC,0.884 ± 0.0954 log2FC
11,CTCGAGGATATCAAGATCTGGCCTCGGCCGCCCAACTGGAACCTCTAGCTAGCCGACTCACTATAGGGATAATCGCCCTGAGCAAAGACC,-1.02 ± 0.119 log2FC
12,CTCGAGGATATCAAGATCTGGCCTCGGCCGCTCGCGCGGAACCTCTAGCTAGCCGACTCACTATAGGGATAATCGCCCTGAGCAAAGACC,-1.03 ± 0.134 log2FC
13,CTCGAGGATATCAAGATCTGGCCTCGGCGCGCGAGCGGGAACCTCTAGCTAGCCGACTCACTATAGGGATAATCGCCCTGAGCAAAGACC,-0.654 ± 0.136 log2FC
14,CTCGAGGATATCAAGATCTGGCCTCGGCGTTTTACGAGGAACCTCTAGCTAGCCGACTCACTATAGGGATAATCGCCCTGAGCAAAGACC,3.47 ± 0.133 log2FC
15,CTCGAGGATATCAAGATCTGGCCTCGGCGGTATAAAAGGAACCTCTAGCTAGCCGACTCACTATAGGGATAATCGCCCTGAGCAAAGACC,1.44 ± 0.072 log2FC
16,CTCGAGGATATCAAGATCTGGCCTCGGCTTACCACGCGGAACCTCTAGCTAGCCGACTCACTATAGGGATAATCGCCCTGAGCAAAGACC,-1.03 ± 0.114 log2FC

row,Sequence,binding signal
1,CTCGAGGATATCAAGATCTGGCCTCGGCTTTTTAATGGGAACCTCTAGCTAGCCGACTCACTATAGGGATAATCGCCCTGAGCAAAGACC,2.57 ± 0.0871 log2FC
2,CTCGAGGATATCAAGATCTGGCCTCGGCTGGTTAAAAGGAACCTCTAGCTAGCCGACTCACTATAGGGATAATCGCCCTGAGCAAAGACC,1.48 ± 0.0798 log2FC
3,CTCGAGGATATCAAGATCTGGCCTCGGCGGACCACGCGGAACCTCTAGCTAGCCGACTCACTATAGGGATAATCGCCCTGAGCAAAGACC,-0.846 ± 0.11 log2FC
4,CTCGAGGATATCAAGATCTGGCCTCGGCCCCTGGGCGGGAACCTCTAGCTAGCCGACTCACTATAGGGATAATCGCCCTGAGCAAAGACC,-0.981 ± 0.122 log2FC
5,CTCGAGGATATCAAGATCTGGCCTCGGCGGGGTAAAAGGAACCTCTAGCTAGCCGACTCACTATAGGGATAATCGCCCTGAGCAAAGACC,-0.462 ± 0.0883 log2FC
6,CTCGAGGATATCAAGATCTGGCCTCGGCAAGTTAAAAGGAACCTCTAGCTAGCCGACTCACTATAGGGATAATCGCCCTGAGCAAAGACC,1.07 ± 0.0825 log2FC
7,CTCGAGGATATCAAGATCTGGCCTCGGCTAACTAAAAGGAACCTCTAGCTAGCCGACTCACTATAGGGATAATCGCCCTGAGCAAAGACC,-0.24 ± 0.119 log2FC
8,CTCGAGGATATCAAGATCTGGCCTCGGCACTTTAAAAGGAACCTCTAGCTAGCCGACTCACTATAGGGATAATCGCCCTGAGCAAAGACC,2.07 ± 0.0674 log2FC
9,CTCGAGGATATCAAGATCTGGCCTCGGCATTTTATTGGGAACCTCTAGCTAGCCGACTCACTATAGGGATAATCGCCCTGAGCAAAGACC,3.32 ± 0.0805 log2FC
10,CTCGAGGATATCAAGATCTGGCCTCGGCTTTTTACGCGGAACCTCTAGCTAGCCGACTCACTATAGGGATAATCGCCCTGAGCAAAGACC,2.08 ± 0.0867 log2FC
11,CTCGAGGATATCAAGATCTGGCCTCGGCATTATAAAAGGAACCTCTAGCTAGCCGACTCACTATAGGGATAATCGCCCTGAGCAAAGACC,2.37 ± 0.0729 log2FC
12,CTCGAGGATATCAAGATCTGGCCTCGGCGTTTTAGAGGGAACCTCTAGCTAGCCGACTCACTATAGGGATAATCGCCCTGAGCAAAGACC,1.24 ± 0.114 log2FC
13,CTCGAGGATATCAAGATCTGGCCTCGGCCTTTTATATGGAACCTCTAGCTAGCCGACTCACTATAGGGATAATCGCCCTGAGCAAAGACC,2.91 ± 0.0779 log2FC
14,CTCGAGGATATCAAGATCTGGCCTCGGCCTTTTACGTGGAACCTCTAGCTAGCCGACTCACTATAGGGATAATCGCCCTGAGCAAAGACC,2.16 ± 0.0717 log2FC
15,CTCGAGGATATCAAGATCTGGCCTCGGCGTGTTAAAAGGAACCTCTAGCTAGCCGACTCACTATAGGGATAATCGCCCTGAGCAAAGACC,1.46 ± 0.0736 log2FC
16,CTCGAGGATATCAAGATCTGGCCTCGGCGCGCCGGCGGGAACCTCTAGCTAGCCGACTCACTATAGGGATAATCGCCCTGAGCAAAGACC,-1.04 ± 0.18 log2FC
